Test [1] in a line: qHTS assay to test for compound auto fluorescence at 535 nm (green) in HEK293 cells (AID 720680). (In general: In qHTS, concentration-response curves come from the screen itself.)
Test [2] in a line: qHTS assay to test for compound auto fluorescence at 460 nm (blue) in HEK293 cell free culture (AID 720681). The gist of the method:
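Test compounds were pinned into cell-free culture medium (DMEM with 10% FBS) and fluorescence was read directly at Ex/Em 405/460 nm. Signals were expressed as fluorescence equivalents of triamterene, with DMSO vehicle as control.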

A short description of test [3]: qHTS assay to test for compound auto fluorescence at 535 nm (green) in HEK293 cell free culture (AID 720682). In short, it runs like this:
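Cell-free medium (DMEM, 10% FBS) receives compound or DMSO by pintool. Plate read directly at Ex 485/Em 535 nm. Signal converted to fluorescein equivalency.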

Test [4] can be described thus: qHTS assay to test for compound auto fluorescence at 590 nm (red) in HEK293 cell free culture (AID 720683). In short, it runs like this:
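Tox21 10K library compounds were pinned into cell-free DMEM with 10% FBS and fluorescence was read at excitation 540 nm. Activity is expressed as Rose Bengal sodium equivalency.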

Test [5] can be described thus: qHTS assay to test for compound auto fluorescence at 590 nm (red) in HepG2 cell free culture (AID 720684). In short, it runs like this: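 Ex 540 / Em 590 nm read of compound in cell-free MEM (10% FBS). Rose Bengal sodium reference.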
A short description of test [6]: qHTS assay to test for compound auto fluorescence at 460 nm (blue) in HepG2 cell free culture (AID 720685). In short, it runs like this:
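Cell-free plates of MEM plus 10% FBS received 23 nL compound or DMSO vehicle; blue-channel (405/460 nm) intensity scored against triamterene as reference fluorophore.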

Test [7] in a line: qHTS assay to test for compound auto fluorescence at 535 nm (green) in HepG2 cell free culture (AID 720686).
Test [8] addresses Glucocorticoid receptor (Homo sapiens) (UniProt P04150). The test is described as follows: qHTS assay to identify small molecule agonists of the glucocorticoid receptor (GR) signaling pathway (AID 720691; active = well fitted activation curve with a large enough effect in the signal ratio in the repeat runs, not every such curve was filed as active; the % refers to the signal ratio). The settings on record: GR-bla HeLa, beta-lactamase reporter ratio, 18 h; activation: at 62.4 µM (top of the series). The gist of the method: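 Steps: seed GR-bla HeLa cells, incubate 4 h at 37 C/5% CO2; pin-transfer DMSO-dissolved compounds; incubate 18 h at 37 C; add LiveBLAzer B/G FRET substrate; after 2 h at room temperature, measure fluorescence.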

Test [9] has the same target. The test is described as follows: qHTS assay to identify small molecule antagonists of the glucocorticoid receptor (GR) signaling pathway (AID 720692; active = well fitted inhibition curve with a large enough effect in the signal ratio in the repeat runs, not every such curve was filed as active; the % refers to the signal ratio; also: potency is read from the fitted curve at half-maximal effect). In short, it runs like this: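 Antagonism was scored as loss of dexamethasone-driven (5 nM final) reporter signal in HeLa cells bearing a glucocorticoid response element–beta-lactamase construct, after 18 h compound exposure at 37 C and 2 h FRET substrate loading.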

Test [10] is described as follows: qHTS assay to test for compound auto fluorescence at 460 nm (blue) in HepG2 cells (AID 720687). The gist of the method:
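Cells (2,000/well in MEM with 10% FBS) attached overnight at 37 C, then were exposed to compound or DMSO for 1 hr at 37 C, 5% CO2. Fluorescence read at Ex/Em 405/460 nm, expressed as triamterene-equivalent signal.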

Inconclusive results are not listed. Active and inactive are the calls of the source. Unless noted, calls follow the shape of the dose curve; as a rule, active = well fitted curve in the direction sought with a large enough effect in the repeat runs; inconclusive = weak or mixed curves; inactive = flat fitted curve, though single readings scatter. Positions of bridges follow the written chain, without caps; N, C: chain ends. Non-standard residues stand in square brackets, D forms with d. Residues, ends and D or L forms follow the SMILES beside them. Orn = NCCC[C@H](N)C(=O)O; Mpa = O=C(O)CCS

Sequence of Glucocorticoid receptor (Homo sapiens) (P04150 whole entry, looked up): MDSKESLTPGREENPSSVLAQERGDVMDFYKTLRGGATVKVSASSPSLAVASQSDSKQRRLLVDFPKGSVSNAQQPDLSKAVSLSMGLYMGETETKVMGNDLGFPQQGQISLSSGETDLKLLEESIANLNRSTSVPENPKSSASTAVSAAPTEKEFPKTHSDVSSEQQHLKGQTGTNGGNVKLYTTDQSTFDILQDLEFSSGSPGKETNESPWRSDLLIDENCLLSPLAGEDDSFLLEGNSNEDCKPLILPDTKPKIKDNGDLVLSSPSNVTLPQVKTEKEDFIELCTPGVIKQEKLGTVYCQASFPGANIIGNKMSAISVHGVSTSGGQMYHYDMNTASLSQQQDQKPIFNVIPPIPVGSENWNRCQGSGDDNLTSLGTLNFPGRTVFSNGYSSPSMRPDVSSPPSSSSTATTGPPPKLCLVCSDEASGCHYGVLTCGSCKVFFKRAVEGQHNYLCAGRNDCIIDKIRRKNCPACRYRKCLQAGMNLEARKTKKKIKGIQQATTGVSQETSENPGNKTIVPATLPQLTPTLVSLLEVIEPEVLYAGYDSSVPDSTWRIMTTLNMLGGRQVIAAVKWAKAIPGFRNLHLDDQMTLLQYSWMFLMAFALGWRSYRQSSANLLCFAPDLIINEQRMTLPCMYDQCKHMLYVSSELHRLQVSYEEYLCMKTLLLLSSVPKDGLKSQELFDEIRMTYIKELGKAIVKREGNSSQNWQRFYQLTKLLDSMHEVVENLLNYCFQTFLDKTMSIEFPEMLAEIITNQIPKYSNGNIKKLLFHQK

On to `COc1cc2[nH]c(C)c(CCN3CCN(c4ccccc4)CC3)c2cc1OC`, for which the Potency entry in [1], in test [2], in [3], in [4], in test [5] and in [7] was “inactive” in each case. Besides, the Potency result in test [8] and in test [9] was “inactive” throughout. In test [6], the outcome was inactive.
With `COc1cc(NCCCC(C)N)c2ncccc2c1` (stereo not given), the Potency result in test [1], in test [2], in [3], in test [4], in [5] and in [7] was “inactive” in each case. The Potency result in test [8] was “inactive”. For the same compound, the compound was classed as inactive in test [6].
For the compound `CO/N=C(\C(=O)N[C@@H]1C(=O)N2C(C(=O)O)=C(CSC(=O)c3ccco3)CS[C@H]12)c1csc(N)n1`, the Potency result in test [1], in test [2], in test [3], in test [4], in test [5] and in test [7] was “inactive” throughout. For the same compound, the Potency result in test [8] and in [9] was “inactive” in each case. Moreover, the compound was classed as inactive in [6].
In the case of `CN1CCCC(CN2c3ccccc3Sc3ccccc32)C1` (stereo not given), the Potency entry in test [1], in [2], in test [3], in [4], in test [5] and in [7] was “inactive” in each case. In addition, the Potency entry in test [9] was “inactive”. Also, the result in test [6] and in test [10] was inactive.
With `Cc1ncc(COP(=O)(O)O)c(CN)c1O`, the Potency entry in test [1], in [2], in [3], in test [4], in test [5] and in [7] was “inactive” throughout. Moreover, the Potency result in test [9] was “inactive”. The call in test [6] and in [10] was inactive.
On to `O=C(O)[C@H](CC(=O)N1C[C@H]2CCCC[C@H]2C1)Cc1ccccc1`, for which the Potency result in test [1], in test [2], in [3], in test [4], in [5] and in test [7] was “inactive” throughout. Moreover, the Potency entry in test [9] is “inactive”. For the same compound, the call in [6] and in [10] was inactive.
With `CCC(=O)NS(=O)(=O)c1ccc(-c2c(-c3ccccc3)noc2C)cc1`, the Potency entry in [1], in test [2], in test [3], in [4], in test [5] and in test [7] was “inactive” in each case. For the same compound, the Potency result in [9] was “inactive”. Moreover, the outcome in [6] and in [10] was inactive.
For the compound `C[C@H](CSC(=O)c1ccccc1)C(=O)N1C[C@@H](Sc2ccccc2)C[C@H]1C(=O)O`, the Potency result in test [1], in [2], in test [3], in [4], in test [5] and in test [7] was “inactive” in each case. For the same compound, the Potency entry in [9] was “inactive”. In addition, the call in test [6] and in test [10] was inactive.
As for `NS(=O)(=O)c1cc2c(cc1Cl)NC(Cc1ccccc1)NS2(=O)=O` (stereo not given), the Potency result in test [1], in test [2], in [3], in test [4], in [5] and in test [7] was “inactive” each time. In [9], the Potency entry is “inactive”. Moreover, the compound was called inactive in test [6] and in test [10].
With `CCOc1ccc(C[C@H]2NC(=O)CCSSC[C@@H](C(=O)N3CCC[C@H]3C(=O)N[C@@H](CCCN)C(=O)NCC(N)=O)NC(=O)[C@H](CC(N)=O)NC(=O)[C@H]([C@@H](C)O)NC(=O)[C@H]([C@@H](C)CC)NC2=O)cc1` ([Mpa][dY](Et)ITNCP[Orn]G-NH2; disulfide 1-6), the Potency entry in [1], in [2], in test [3], in test [4], in test [5] and in [7] was “inactive” throughout. In test [9], the Potency entry was “inactive”. Further, the outcome in [6] and in test [10] was inactive.
For `C#C[C@]1(OC(C)=O)CC[C@H]2[C@@H]3CCC4=CC(=O)CC[C@@H]4[C@H]3CC[C@@]21C`, the Potency result in test [1], in test [2], in test [3], in test [4], in [5] and in test [7] was “inactive” in each case. Besides, the outcome in test [6] and in [10] was inactive. Also, in [9], the Potency was 2.13 µM (active).
Regarding `Cn1nnnc1SCC1=C(C(=O)O)N2C(=O)[C@@H](NC(=O)[C@H](O)c3ccccc3)[C@H]2SC1`, the Potency result in [1], in [2], in test [3], in test [4], in test [5] and in test [7] was “inactive” each time. Besides, the Potency result in test [8] and in test [9] was “inactive” each time. The call in test [6] was inactive.
Turning to `CCCCCCC(=O)O[C@H]1CC[C@H]2[C@@H]3CCc4cc(O)ccc4[C@H]3CC[C@]12C`, the Potency result in test [1], in [2], in [3], in test [4], in [5] and in test [7] was “inactive” throughout. The result in test [6] and in test [10] was inactive. Moreover, in [9], the Potency was 7.56 µM (active).
Consider `O=C(NNCS(=O)(=O)O)c1ccncc1`, for which the Potency entry in test [1], in test [2], in test [3], in [4], in [5] and in test [7] was “inactive” each time. The Potency result in [8] is “inactive”. Further, in test [6], the result was inactive.
Turning to `COc1ccc(CNCC(O)COc2ccc3[nH]c(=O)ccc3c2)cc1OC` (stereo not given), the Potency result in test [1], in test [2], in test [3], in [4], in test [5] and in [7] was “inactive” each time. In test [9], the Potency result is “inactive”. Further, the compound was called inactive in test [6] and in test [10].
In the case of `O=C[C@H](O)[C@@H](O)[C@H](O[C@H]1O[C@H](CO)[C@@H](O[C@H]2O[C@H](CO)[C@@H](O)[C@H](O)[C@H]2O)[C@H](O)[C@H]1O)[C@H](O)CO`, the Potency entry in test [1], in test [2], in test [3], in test [4], in test [5] and in test [7] was “inactive” in each case. In test [8], the Potency entry was “inactive”. For the same compound, the outcome in test [6] was inactive.
Consider `CC[C@H](CC[C@@H](C)[C@H]1CC[C@H]2[C@@H]3CC=C4C[C@@H](O)CC[C@]4(C)[C@H]3CC[C@]12C)C(C)C`, for which the Potency entry in test [1], in test [2], in [3], in [4], in [5] and in test [7] was “inactive” in each case. For the same compound, in [9], the Potency entry was “inactive”. For the same compound, the result in test [6] and in test [10] was inactive.
Consider `Nc1nc(=O)n([C@@H]2CS[C@H](CO)O2)cc1F`, for which the Potency result in test [1], in [2], in test [3], in [4], in test [5] and in test [7] was “inactive” in each case. In test [9], the Potency result was “inactive”. The outcome in test [6] and in test [10] was inactive.
Regarding `CC(CN(C)C)CN1c2ccccc2Sc2ccc(C(F)(F)F)cc21` (stereo not given), the Potency result in [1], in test [2], in [3], in test [4], in test [5] and in [7] was “inactive” throughout. In addition, in test [8], the Potency entry is “inactive”. For the same compound, the compound was classed as inactive in test [6].
Consider `CN1CCN2c3ncccc3Cc3ccccc3C2C1` (stereo not given), for which the Potency result in [1], in test [2], in test [3], in test [4], in test [5] and in test [7] was “inactive” in each case. In addition, the Potency entry in test [9] is “inactive”. For the same compound, the compound was classed as inactive in [6] and in test [10].
As for `CCCN(CC)C(CC)C(=O)Nc1c(C)cccc1C` (stereo not given), the Potency entry in test [1], in test [2], in test [3], in test [4], in [5] and in test [7] was “inactive” in each case. In addition, in [9], the Potency entry was “inactive”. For the same compound, the compound was called inactive in [6] and in test [10].

The record behind these values is PubChem BioAssay (Tox21).
